Laboratory results: PubChem BioAssay
Calls of active or inactive are those of the source. Unless noted, the rule behind the calls is not given here.

Legend:
[1] = A549 cell viability effects, profiling panel, calcein-AM fluorescence, 48 h, basal (AID 1162); conditions: higher = more signal; note: test concentration not given here
[2] = adipocyte viability effects, profiling panel, cell-based, 3T3-L1 adipocytes, calcein-AM fluorescence, 48 h, basal (AID 1163); conditions: 3T3-L1 adipocytes viability, higher = more signal; note: test concentration not given here
[3] = HepG2 cell viability effects, profiling panel, calcein-AM fluorescence, 48 h, basal (AID 1164); conditions: higher = more signal; note: test concentration not given here
[4] = MM1S cell viability effects, profiling panel, calcein-AM fluorescence, 48 h, basal (AID 1165); conditions: higher = more signal;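 note: viability of MM1S multiple myeloma cells under basal unstimulated conditions; test concentration not given here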
[5] = basal RPMI8226 viability, no added stimulus, profiling panel, cell-based, calcein-AM fluorescence, 48 h, PK04 Diversity Set (AID 1166); conditions: RPMI8226 myeloma viability, higher = more signal;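 note: cells grown under basal conditions without added stimulus; test concentration not given here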
[6] = basal HepG2 mitochondrial membrane potential changes, profiling panel, cell-based, JC-1 fluorescence, 24 h, 100 nL compound (AID 1167); conditions: higher = more signal; note: test concentration not given here
[7] = basal 3T3-L1 adipocyte mitochondrial potential changes, profiling panel, cell-based, JC-1 fluorescence, 3T3-L1 adipocytes, 24 h, 100 nL compound (AID 1168); conditions: JC-1 mitochondrial fluorescence, higher = more signal, called active from +8 up or from −8 down; note: test concentration not given here
[8] = basal RPMI8226 mitochondrial membrane potential changes, profiling panel, cell-based, JC-1 fluorescence, 24 h, 100 nL compound (AID 1169); conditions: RPMI8226 myeloma, JC-1 mitochondrial potential fluorescence, higher = more signal; note: test concentration not given here
[9] = basal MM1S mitochondrial membrane potential changes, profiling panel, cell-based, JC-1 fluorescence, 24 h, 100 nL compound (AID 1170); conditions: higher = more signal; note: test concentration not given here
[10] = A549 lung cancer cell viability effects, profiling panel, resazurin fluorescence, 24 h, PK04 Diversity Set (AID 1171); conditions: higher = more signal, called active from +8 up or from −8 down; note: test concentration not given here
[11] = HepG2 liver cancer cell viability effects, profiling panel, resazurin fluorescence, 24 h, PK04 Diversity Set (AID 1172); conditions: higher = more signal; note: test concentration not given here
[12] = basal S. cerevisiae growth modulation, no modifier, primary screen, OD600, strain BY4716, 24 h, basal condition (AID 1173); conditions: OD600, 24 h, higher = more signal, called active from +8 up or from −8 down
[13] = MM1S myeloma cell viability, profiling panel, resazurin fluorescence, basal, 24 h, PK04 Diversity Set (AID 1174); conditions: higher = more signal, called active from +8 up or from −8 down;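 note: MM1S multiple myeloma cell line; test concentration not given here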
[14] = target: Dihydroorotate dehydrogenase (quinone), mitochondrial (Plasmodium falciparum (isolate 3D7)) (UniProt Q08210); assay: PfDHODH enzyme inhibitors, primary screen, biochemical, C-terminal His tag, absorbance 600 nm (AID 1175); conditions: DCIP absorbance 600 nm, higher = more signal, called active from +8 up or from −8 down;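 note: recombinant parasite enzyme with a five histidine tag at its C terminus; test concentration not given here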
Chain of Dihydroorotate dehydrogenase (quinone), mitochondrial (Plasmodium falciparum (isolate 3D7)) (Q08210 whole entry, looked up): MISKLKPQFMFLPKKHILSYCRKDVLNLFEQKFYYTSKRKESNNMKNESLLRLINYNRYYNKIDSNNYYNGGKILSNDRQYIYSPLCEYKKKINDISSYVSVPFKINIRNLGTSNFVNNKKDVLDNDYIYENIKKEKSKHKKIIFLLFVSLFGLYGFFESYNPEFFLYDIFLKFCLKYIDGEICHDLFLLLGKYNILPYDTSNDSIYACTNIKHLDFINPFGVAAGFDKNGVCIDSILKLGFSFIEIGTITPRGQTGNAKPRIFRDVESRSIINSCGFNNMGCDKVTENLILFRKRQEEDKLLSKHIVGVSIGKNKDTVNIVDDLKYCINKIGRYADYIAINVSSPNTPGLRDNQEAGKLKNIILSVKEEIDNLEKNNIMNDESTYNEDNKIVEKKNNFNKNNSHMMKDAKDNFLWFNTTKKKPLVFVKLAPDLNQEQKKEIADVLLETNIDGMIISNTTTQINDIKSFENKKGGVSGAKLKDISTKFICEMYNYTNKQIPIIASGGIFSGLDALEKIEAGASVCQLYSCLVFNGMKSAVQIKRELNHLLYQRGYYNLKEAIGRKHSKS

[15] = P. aeruginosa biofilm formation inhibitors, primary screen, strain PAO1, LB-PBS medium, absorbance 600 nm (AID 1176); note: test concentration not given here; conditions: P. aeruginosa PAO1 growth/biofilm, A600, 12 h; higher = more signal
[16] = S. cerevisiae RM11-1a growth modifiers, primary screen, strain RM11-1a, OD600, basal, 24 h (AID 1177); conditions: OD600, 24 h, higher = more signal, called active from +8 up or from −8 down;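 note: cultures grown under basal conditions with no added stressor; test concentration not given here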
[17] = E. coli acrAB mutant growth effects, primary screen, E. coli filamentation inducers, strain DRC39, OD650, 24 h (AID 1178); conditions: higher = more signal, called active from +8 up or from −8 down;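 note: growth measured as culture turbidity by optical density at 650 nm; test concentration not given here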
[18] = E. coli acrAB mutant growth effects, primary screen, E. coli filamentation inducers, strain DRC39, OD650, 48 h (AID 1179);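 note: screen aims at cell division blockers that make cells filament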; conditions: E. coli DRC39 delta-acrAB growth, higher = more signal, called active from +8 up or from −8 down
[19] = RPMI8226 myeloma cell viability, profiling panel, resazurin fluorescence, basal, 24 h, PK04 Diversity Set (AID 1180); conditions: higher = more signal;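 note: RPMI8826 multiple myeloma cell line at 5000 cells per well; test concentration not given here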
[20] = target: E3 ubiquitin-protein ligase XIAP (Homo sapiens) (UniProt P98170); assay: XIAP binders, primary screen, biophysical, small-molecule microarray, fluorescence 635 nm (AID 1181); conditions: small-molecule microarray binding, higher = more signal;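 note: score merges 667 nm emission and signal to noise over triplicate slides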
Chain of E3 ubiquitin-protein ligase XIAP (Homo sapiens) (P98170 whole entry, looked up): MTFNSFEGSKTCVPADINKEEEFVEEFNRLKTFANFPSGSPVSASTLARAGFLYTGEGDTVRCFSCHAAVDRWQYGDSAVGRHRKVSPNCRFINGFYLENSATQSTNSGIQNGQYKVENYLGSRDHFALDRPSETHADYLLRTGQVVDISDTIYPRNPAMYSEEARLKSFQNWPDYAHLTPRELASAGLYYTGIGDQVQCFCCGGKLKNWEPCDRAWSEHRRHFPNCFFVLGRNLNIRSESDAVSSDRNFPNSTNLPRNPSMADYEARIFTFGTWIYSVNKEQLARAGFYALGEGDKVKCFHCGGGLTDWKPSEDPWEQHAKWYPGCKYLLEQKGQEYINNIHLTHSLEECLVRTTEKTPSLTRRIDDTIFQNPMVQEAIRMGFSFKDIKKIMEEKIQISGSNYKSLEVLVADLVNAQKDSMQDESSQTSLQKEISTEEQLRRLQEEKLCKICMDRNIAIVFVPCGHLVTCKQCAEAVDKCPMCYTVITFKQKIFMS

| Structure (SMILES) | z-score [1] | z-score [2] | z-score [3] | z-score [4] | z-score [5] | z-score [6] | z-score [7] | z-score [8] | z-score [9] | z-score [10] | z-score [11] | z-score [12] | z-score [13] | composite z-score [14] | z-score [15] | z-score [16] | z-score [17] | z-score [18] | z-score [19] | composite z-score [20] |
| --- | --- | --- | --- | --- | --- | --- | --- | --- | --- | --- | --- | --- | --- | --- | --- | --- | --- | --- | --- | --- |
| CCCC=C(CCC)[C@@H](NC(=O)Cc1ccccc1)c1ccc(C(=O)OC)cc1 | -0.988 | -0.735 | -0.512 | -2.42 | -0.513 | -1.59 | -1.7 (inactive) | -0.566 | -2.09 | -0.712 (inactive) | -0.704 | 0.951 (inactive) | -1.14 (inactive) | -0.831 (inactive) | 0.964 (inactive) | 1.49 (inactive) | 0.276 (inactive) | 0.543 (inactive) | -0.702 | 0.11 |
| O=C1O[C@H](c2ccccc2)[C@H](c2ccccc2)N2[C@H]1[C@@H](C(=O)NC[C@H](O)c1ccccc1)[C@]1(C(=O)Nc3ccccc31)[C@H]2c1ccccc1OCCO | -1.78 | 0.559 | -5.16 | -3.38 | -4.61 | -2.92 | 2.95 (inactive) | -1.15 | -2.19 | -3.12 (inactive) | -2.69 | -0.251 (inactive) | -9.21 (active) | -0.719 (inactive) | 3.02 (inactive) | 1.75 (inactive) | 0.346 (inactive) | 0.784 (inactive) | -7.33 | 0.189 |
| OCCCC1=CC(c2cccs2)N(Cc2cccc(OC(F)(F)F)c2)CC1 (stereo not given) | -0.686 | -0.777 | -1.13 | -3.3 | -3.79 | -1.24 | -1.13 (inactive) | -0.733 | 0.478 | 0.397 (inactive) | -0.505 | -4.17 (inactive) | -0.656 (inactive) | -1.3 (inactive) | -0.341 (inactive) | -0.54 (inactive) | 0.0886 (inactive) | -0.573 (inactive) | -0.175 | 0.282 |
| O=C(O)[C@@]1(Cc2ccccc2)COC(c2ccc(OCCCO)cc2)=N1 | -0.297 | 0.139 | 0.0851 | -0.108 | 0.21 | -0.519 | -0.0997 (inactive) | 0.478 | 0.0336 | 0.542 (inactive) | 0.0838 | 1.02 (inactive) | 0.296 (inactive) | 1.75 (inactive) | 0.274 (inactive) | 1.4 (inactive) | 1.58 (inactive) | 0.466 (inactive) | 0.318 | 0.33 |
